For 5 compounds, AC50 and outcome results are on record in PubChem BioAssay (EPA / NIEHS).

Results filed as inconclusive are left out. Activity calls are given as the source filed them. The calls were made as follows, unless noted: active = hit-call score of the fitted dose curve at least 0.9, where 1 is the maximum; inactive = score below 0.9.

Test [1] is described as follows: CCTE_Deisenroth_AIME_384WELL_CTox_Inactive: Cytotoxicity Assessment (CTOX) in CCTE's 384-well Estrogen Receptor Transactivation Assay without AIME metabolic competence (metabolism negative), Deisenroth Lab (AID 2284039; active = hit-call score of the fitted dose curve at least 0.9, where 1 is the maximum;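 also: cell viability via live-cell protease substrate cleaved to fluorescent probe; cells exposed 24 h to medium preincubated 2 h with alginate-water beads without S9; loss of fluorescence signal means loss of viability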). The essentials:
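VM7Luc4E2 human breast cells received conditioned medium from a 2 h incubation of chemical with alginate-water microspheres (no S9), then were exposed 24 h. Viability was read as protease-substrate cleavage to a fluorescent probe; loss of signal was fitted bidirectionally over 0.002–200 uM.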

Test [2] is described as follows: CCTE_Shafer_MEA_dev_active_electrodes_number: CCTE's Neural Network Formation Assay for Number of Active Electrodes, Shafer Lab (AID 2284040; active = hit-call score of the fitted dose curve at least 0.9, where 1 is the maximum;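 also: potency for loss of active electrodes versus DMSO so lower counts are hits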). The essentials:
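Developing rat cortical networks on MEAs, exposed DIV 0–12. Value is the AUC of active-electrode counts (≥5 spikes/min) from days 5, 7, 9, 12, relative to DMSO.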

Test [3] is described as follows: CCTE_Shafer_MEA_dev_burst_rate: CCTE's Neural Network Formation Assay for Burst Rate, Shafer Lab (AID 2284042).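 Also: potency for loss of burst rate below DMSO control.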 The essentials: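 Rat primary cortical cultures on PEI/laminin MEA; compound from plating, re-dosed at DIV 5, 9 media change. Single-electrode bursts/recording length, well mean of active electrodes; AUC over DIV 5–12 recordings; loss-of-signal vs DMSO.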

Test [4] can be described thus: CCTE_Shafer_MEA_dev_bursting_electrodes_number: CCTE's Neural Network Formation Assay for Number of Bursting Electrodes, Shafer Lab (AID 2284043; active = hit-call score of the fitted dose curve at least 0.9, where 1 is the maximum;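 also: potency is for loss of bursting electrodes relative to DMSO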). In short, it runs like this:
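Rat cortical primary neurons, 48-well MEA, 16 electrodes/well; dosing DIV 0–12, re-dosed with full media change DIV 5, 9. Recordings DIV 5/7/9/12, AxIS adaptive spike detector; bursting electrode = ≥1 burst/2 min. AUC across days; loss of signal vs DMSO.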

The nature of test [5]: CCTE_Shafer_MEA_dev_per_burst_interspike_interval: CCTE's Neural Network Formation Assay for Burst Interspike Interval, Shafer Lab (AID 2284044).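 Also: mean spike spacing inside bursts as AUC over recordings on days 5 7 9 12; potency for a decrease of within-burst interspike interval below DMSO level.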 The essentials:
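Spontaneous activity of maturing rat cortical networks is recorded on DIV 5, 7, 9 and 12 under chronic compound exposure beginning at plating. Endpoint: burst interspike interval well-mean, collapsed into trapezoidal AUC and fitted in the negative direction relative to DMSO.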

Test [6] is described as follows: CCTE_Shafer_MEA_dev_burst_duration_mean: CCTE's Neural Network Formation Assay for Mean Burst Duration, Shafer Lab (AID 2284045).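 As to AC50: curve fitted for loss meaning shorter burst duration than DMSO.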 The essentials:
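Rat cortical cultures, 1.5 x 10^5 cells/well with laminin drop; continuous dosing days 0–12, media plus treatment refreshed DIV 5, 9. AxIS adaptive spike detection; mean single-electrode burst duration, AUC over four recordings, negative direction vs DMSO.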

A short description of test [7]: CCTE_Shafer_MEA_dev_interburst_interval_mean: CCTE's Neural Network Formation Assay for Mean Interburst Interval, Shafer Lab (AID 2284046).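 Also: well-mean interburst interval of bursting electrodes as AUC over four recording days; curve fitted for decrease in interburst interval relative to DMSO.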 In short, it runs like this: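 Rat cortical neurons, 1.5 x 10^5 cells/well, 48-well MEA; compound from day 0 through DIV 12, media and treatment renewed DIV 5/9. Recordings DIV 5, 7, 9, 12; well-mean interburst interval → trapezoidal AUC, loss direction vs DMSO.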

Test [8] in a line: CCTE_Shafer_MEA_dev_inter_network_spike_interval_mean: CCTE's Neural Network Formation Assay for Mean Inter-network Spike Interval, Shafer Lab (AID 2284047).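 As to AC50: potency for a decrease in mean inter-network spike interval below DMSO.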 In short, it runs like this:
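Primary rat cortical neurons on PEI-coated 48-well MEAs (16 electrodes/well) were exposed from plating day 0 to DIV 12, with dosing renewed at DIV 5 and 9. Recordings at DIV 5, 7, 9, 12 were collapsed by trapezoidal AUC, loss-of-signal fit vs DMSO.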

Test [9] can be described thus: CCTE_Shafer_MEA_dev_network_spike_number: CCTE's Neural Network Formation Assay for Number of Network Spikes, Shafer Lab (AID 2284048).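 Also: synchronized bursts across electrodes counted on days 5 7 9 12 and integrated as AUC; fit as a loss of signal meaning fewer network spikes than DMSO.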 The essentials: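 Rat cortical primary cultures on 48-well MEA (16 electrodes/well); continuous exposure DIV 0–12, full medium and treatment exchange DIV 5, 9. Readout: network spike count, AxIS adaptive detection, recordings DIV 5/7/9/12 collapsed to AUC; loss-of-signal fit, DMSO baseline.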

Test [10] is described as follows: CCTE_Shafer_MEA_dev_network_spike_peak: CCTE's Neural Network Formation Assay for Mean Number of Electrodes in Network Spike, Shafer Lab (AID 2284049).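 Also: fitted for loss of signal meaning fewer electrodes in network spikes than DMSO.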 In short, it runs like this: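 Network-spike peak electrode count from recordings on days 5, 7, 9 and 12 was combined as trapezoidal area under the curve. Rat cortical cultures were treated continuously from plating, with compound renewed at each feed (DIV 5, 9); fits versus DMSO.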

Test [11] in a line: CCTE_Shafer_MEA_dev_spike_duration_mean: CCTE's Neural Network Formation Assay for Mean Spike Duration, Shafer Lab (AID 2284051).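 Also: mean network spike duration pooled as area under curve over DIV 5 to 12 recordings; potency for a decrease in mean network spike duration versus DMSO.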 The essentials: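 Rat cortical primary cultures, 48-well MEA (16 electrodes/well); compound from plating, renewed DIV 5, 9. Network spike duration (AxIS adaptive detector) recorded DIV 5/7/9/12, combined as trapezoidal AUC; loss direction vs DMSO.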

Test [12] in a line: CCTE_Shafer_MEA_dev_per_network_spike_spike_number_mean: CCTE's Neural Network Formation Assay for Mean Number of Spikes in a Network Spike, Shafer Lab (AID 2284053).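 Also: fitted as decrease in spikes per network spike relative to DMSO.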 In short, it runs like this:
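Rat cortical primary cultures on 48-well MEA; compound from day 0, re-dosed with full media change DIV 5, 9. Recorded DIV 5, 7, 9, 12; spikes in 0.05 s window at network-spike peak ÷ total network spikes; AUC; loss vs DMSO.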

Test [13] in a line: CCTE_Shafer_MEA_dev_per_network_spike_spike_percent: CCTE's Neural Network Formation Assay for Percent of Spikes in a Network Spike, Shafer Lab (AID 2284054). In short, it runs like this: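 Read-out: percent of spikes falling in a 0.05 s window at network-spike peak, from spontaneous MEA recordings on days 5, 7, 9 and 12; trapezoidal AUC; loss of signal versus DMSO. Rat cortical cultures, compound present throughout.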

A short description of test [14]: CCTE_Shafer_MEA_dev_LDH: CCTE's Lactate Dehydrogenase Assay for Cytotoxicity in the Neural Network Formation Assay, Shafer Lab (AID 2284068; active = hit-call score of the fitted dose curve at least 0.9, where 1 is the maximum;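 also: exposure for twelve days from plating with re-dosing on DIV 5 and 9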). The essentials:
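Rat cortical primary neurons, MEA culture; dosing day 0–12, full medium plus compound exchange DIV 5, 9. Read-out: LDH enzyme activity, spectrophotometric. DMSO = negative control/baseline; signal loss → cytotoxicity.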

Test [15] can be described thus: CCTE_Shafer_MEA_acute_AB: CCTE's Alamar Blue Assay for Cytotoxicity in the Neural Acute Assay, Shafer Lab (AID 2284069; active = hit-call score of the fitted dose curve at least 0.9, where 1 is the maximum;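 also: active compounds lower the viability signal compared with DMSO wells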). The essentials: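 Read-out: resazurin fluorescence (ex 544, em 590 nm) after CTB reagent at 1:6 dilution in fresh media. Cells: primary rat cortical neuron networks, DIV 13 or 15, chemically exposed on MEA plates; DMSO as negative control/baseline.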

Test [16] is described as follows: CCTE_Shafer_MEA_dev_AB: CCTE's Alamar Blue Assay for Cytotoxicity in the Neural Network Formation Assay, Shafer Lab (AID 2284083; active = hit-call score of the fitted dose curve at least 0.9, where 1 is the maximum;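 also: resazurin reduction fluorescence as viability of cultured neurons; twelve days of exposure from plating with re-dosing on DIV 5 and 9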). The essentials: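 Rat cortical primary cultures, 1.5 x 10^5 cells/well on MEA; continuous compound exposure over 12 days of network development, re-dosed with full medium change DIV 5 and 9. Alamar Blue fluorescence; loss of signal = cytotoxicity vs DMSO baseline.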

Test [17] relates to DIO2 (gene 1734). The test is described as follows: CCTE_GLTED_hDIO2: CCTE's human Deiodinase 2 (DIO2) Inhibition Assay, Great Lakes Toxicology and Ecology Division (GLTED) Lab (AID 2284050; active = hit-call score of the fitted dose curve at least 0.9, where 1 is the maximum). The essentials: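 Readout: absorbance from Sandell-Kolthoff detection of free iodide released by human DIO2 during a 3 h incubation with chemical. Cell-free format, n=3; activity fitted relative to DMSO negative control.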

The test system of test [18] is DIO3 (gene 1735). The test is described as follows: CCTE_GLTED_hDIO3: CCTE's human Deiodinase 3 (DIO3) Inhibition Assay, Great Lakes Toxicology and Ecology Division (GLTED) Lab (AID 2284055; active = hit-call score of the fitted dose curve at least 0.9, where 1 is the maximum;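 also: potency is for inhibition seen as loss of released iodide signal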). In short, it runs like this:
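hDIO3 (adenovirus-expressed) + test chemical, 3 h incubation; free iodide quantified by Sandell-Kolthoff reaction, absorbance read-out. DMSO negative control, n=3.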

Test [19] is described as follows: UKN5_HCS_SBAD2_cell_viability: Viability Assessment in the University of Konstanz (UKN) Leist Lab Neurite Outgrowth Assay in human iPSC-derived immature Dorsal Root Ganglia Neurons (UKN5) (AID 2284056). In short, it runs like this: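 iPSC-derived immature peripheral neurons (SBAD2) seeded on Matrigel with CHIR99021, SU5402 and DAPT, dosed 1 h later for 24 h. Viability from Hoechst H-33342 and calcein-AM live staining, high-content imaging; bidirectional fit versus DMSO.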

Test [20] in a line: UKN5_HCS_SBAD2_neurite_outgrowth: University of Konstanz (UKN) Leist Lab Neurite Outgrowth Assay in human iPSC-derived immature Dorsal Root Ganglia Neurons (UKN5) (AID 2284070). To be noted: actives raise or lower the signal. In short, it runs like this: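 Cryopreserved SBAD2 peripheral neurons were seeded at 100.000 cells/cm2 in N2-S/KSR medium containing CHIR99021, SU5402 and DAPT, then exposed to compounds for 24 h. Neurite area from calcein-AM high-content imaging was fitted bidirectionally against DMSO.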

Regarding `CC1(C)CCC(Cc2ccc(Cl)cc2)C1(O)Cn1cncn1` (centres undefined), the AC50 in test [1] is 119000 nM (active).

As to `CC(=O)[O][Hg][c]1ccccc1`, the AC50 in test [1] is 46300 nM (active); in [2] it was 14.6 nM (active); in test [3], 11.7 nM (active); in test [4] it was 10.8 nM (active); in [5], 15.4 nM (active); in test [6] it was 9.63 nM (active). Also, the AC50 in test [7] was 9.58 nM (active); in test [8], 25.5 nM (active); in test [9] it was 9.11 nM (active); in [10], 14.5 nM (active); in test [11], 12.1 nM (active); in test [12], 23.8 nM (active). For the same compound, the AC50 in test [13] was 17.3 nM (active); in test [14], 18.3 nM (active); in test [15], 20000 nM (active); in test [16] it was 22 nM (active).

On to `O=C1C2(Cl)C3(Cl)C4(Cl)C(Cl)(Cl)C5(Cl)C3(Cl)C1(Cl)C5(Cl)C24Cl` (centres undefined), for which the half-maximal activity concentration (AC50) in test [2] is 4580 nM (active); in [3], 3990 nM (active); in test [4], 3550 nM (active); in [5], 10000 nM (active); in [7], 3750 nM (active); in [8], 1.31 nM (active). Further, the AC50 in test [9] was 3180 nM (active); in test [10], 5380 nM (active); in test [17], 28300 nM (active); in [11], 5430 nM (active); in test [12], 341 nM (active); in test [18], 4510 nM (active). The AC50 in test [14] is 8190 nM (active); in test [20], 14600 nM (active); in test [16], 8770 nM (active). For the same compound, the compound was classed as inactive in test [6], in test [19] and in test [15].

For the compound `CC(C)(c1ccc(OCC2CO2)cc1)c1ccc(OCC2CO2)cc1` (centres undefined), the concentration at half-maximal activity (AC50) in test [17] was 3760 nM (active); in test [18], 3620 nM (active).

For `C=C(C)C(=O)[O][Sn]([CH2]CCC)([CH2]CCC)[CH2]CCC`, the AC50 in test [2] is 26.6 nM (active); in test [3], 22.5 nM (active); in test [4], 19.9 nM (active); in [5] it was 33.6 nM (active); in test [6], 26.6 nM (active); in test [7], 48.2 nM (active). Also, the concentration at half-maximal activity (AC50) was 21.8 nM (active) in test [9]; 39.4 nM (active) in test [10]; 31.2 nM (active) in test [11]; 30.1 nM (active) in [12]; 1980 nM (active) in [13]; 246 nM (active) in test [19]. The AC50 in test [14] was 1980 nM (active); in test [15] it was 4690 nM (active); in [20], 127 nM (active); in [16], 91.5 nM (active). For the same compound, in test [8], the outcome was inactive.
